A selection: hits, their analogues and other compounds. The true share with any hit is near 4.1%.
hcDAF12 agonist: H. contortus DAF-12 nuclear receptor activators, primary screen, cell-based, luminescence, HEK293, lit1-tk-luc reporter; HEK293 hcDAF-12 lit1-tk-luc reporter; 0% DMSO, 100% Δ7-dafachronic acid; activation, % at 6.8 µM; AID 652067, 2013; 1.4% of 370,000 active;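 active means activation above the mean of all tested compounds plus 3 SD, cut at about 5.5% in these data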;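 further: 100% = response to 3 µM Δ7-dafachronic acid high control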
DAX1 inh-1: DAX1 (NR0B1) inhibitors on StAR promoter, primary screen, cell-based, luminescence, SF-1 (NR5A1), full-length DAX-1 | HEK293T StAR-luciferase reporter, SF-1/DAX-1 repression relief | inhibition, % at 6.8 µM | 1.1% of 370,000 active;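 active means inhibition above the mean over all tested compounds plus 3 SD, cut at about 3.6% in these data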;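 further: 0% = DAX-1 cells with DMSO and 100% = cells lacking DAX-1 with DMSO; higher inhibition means more luminescence from relief of DAX-1 repression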
DAX1 inh-2: DAX1 (NR0B1) inhibitors, primary screen, cell-based, HEK293, Gal4-DAX1, luciferase luminescence; HEK293 Gal4-DAX1 luciferase reporter; inhibition, % at 6.75 µM; 0.99% of 340,000 active; AID 504766, 2011;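 active means inhibition above the mean over all tested compounds plus 3 SD, cut at about 4.2% in these data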;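 further: 0% = DAX1-transfected cells with DMSO and 100% = empty-vector control cells with DMSO; inhibition shows as a rise in luminescence from relieved DAX1 repression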
Target sequence (P51843 207-470 limits assumed): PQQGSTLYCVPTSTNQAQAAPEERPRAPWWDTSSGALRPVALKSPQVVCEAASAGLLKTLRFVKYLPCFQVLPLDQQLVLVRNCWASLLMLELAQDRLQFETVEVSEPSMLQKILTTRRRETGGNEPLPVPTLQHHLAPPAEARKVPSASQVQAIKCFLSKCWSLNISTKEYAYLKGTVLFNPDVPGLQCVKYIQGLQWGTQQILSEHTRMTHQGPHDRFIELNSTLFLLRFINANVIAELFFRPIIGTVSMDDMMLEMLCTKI
ssDAF12 agonist: S. stercoralis DAF-12 nuclear receptor activators, primary screen, cell-based, luminescence, HEK293, GRIP1 co-expression, lit1-tk-luc; HEK293 ssDAF-12/GRIP1 lit1-tk-luc reporter; % of 3 µM dafachronic acid response; activation, % at 6.8 µM; 1% of 370,000 active; AID 652126, 2013;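 active means activation above the mean over all tested compounds plus 3 SD, cut at about 0.9% in these data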;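 further: 0% = DMSO-only wells and 100% = 3 µM delta7-dafachronic acid wells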
hgDAF12 agonist: H. glycines DAF-12 receptor agonists, primary screen, cell-based, luminescence, HEK293, GAL4 fusion, UAS-luciferase | Nuclear hormone receptor DAF-12 (Heterodera glycines), GAL4 fusion | HEK293 GAL4-hgDAF12 UAS-luciferase reporter, agonist luminescence; normalized to butyrate control | activation, % at 6.8 µM | 1.8% of 370,000 active;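 active means activation above a cutoff set at the mean of all screened compounds plus 3 SD, cut at about 10% in these data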;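 further: 0% = DMSO wells and 100% = sodium butyrate wells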
The depositor's hits bear a star; · = no result given.

SMILES	hcDAF12 agonist	DAX1 inh-1	DAX1 inh-2	ssDAF12 agonist	hgDAF12 agonist
O=C(Nc1ccccc1)Nc1ccc(Br)c(Cl)c1	6.5*	0	-1	-1	12*
O=C(CSc1ccccc1)N1CCC(Oc2cccnc2)CC1	-1	1	·	-1	9
COc1ccc2cc3c(N)nn(C(=O)Cc4c[nH]c5ccccc45)c3nc2c1	-3	0	-1	-2	14*
O=C(NC(=S)Nc1ccc(N2CCOCC2)cc1)c1cccs1	4	4.0*	3	1	12*
COC(=O)C1=C(C)N(C)C(=NCc2ccccc2C(F)(F)F)NC1CCc1ccccc1 (centres undefined)	0	0	·	-1	1
Cc1ccc(-c2cnco2)cc1	2	0	6.3*	-2	-2
Cc1c(C(=O)NCc2ccco2)oc2c(F)cccc12	5.9*	0	1	0	1
COC(=O)[C@]12C[C@H](CC(=O)NCCCN3CCCC3=O)C(=O)N(CCC3=CCCCC3)C1=C[C@H](COCc1ccccc1)O[C@@H]2C	0	-2	·	-2	0
CC(OC(=O)c1nccnc1N)C(=O)Nc1ccc(S(=O)(=O)N2CCCC2)cc1 (centres undefined)	-1	1	4.6*	-1	-1
Cn1nc(C(C)(C)C)cc1C(=O)N1CCCCC1c1cc(C(=O)Nc2ccc(F)c(Cl)c2)no1 (centres undefined)	-2	-3	·	-1	-5
Clc1cc2nc(-c3cccnc3Cl)[nH]c2cc1Cl	6.2*	3.8*	4.3*	1.1*	11*
CC(=O)Nc1ccc(S(=O)(=O)NCC(=O)Nc2ccc3c(c2)OCO3)cc1	-1	0	-2	2.1*	-1
CC[C@]1(C(=O)OC)[C@H]2C(=O)N(C)C(=O)[C@H]2[C@H]2CN=C(SCc3ccc(C)cc3)N21	-2	0	1	-1	-1
Cc1ccc(S(=O)(=O)Nc2cccc(-c3ccc(N4CCCCCC4)nn3)c2)c(C)c1	2	4.1*	1	-1	10
CCn1cc(C(=O)O)c(=O)c2cnc(N3CCN(C(=S)Nc4ccccc4)CC3)nc21	0	0	3	-2	0
CCCCc1nnn2c1C1c3cc(Br)ccc3CCN1C(=O)C2 (centres undefined)	-3	-1	·	-1	-1
CC(=O)c1ccccn1	-2	0	6.0*	-1	0
O=C(Nc1ccc(S(=O)(=O)Nc2ncccn2)cc1)c1ccc(Br)s1	-1	0	0	-1	3
COC(=O)c1sccc1NC(=O)c1cc(-c2ccc(C)cc2)nc2ccccc12	0	1	0	1.1*	0
Cc1ccc(S(=O)(=O)Nc2ccc(O)c3ccccc23)c(C)c1	0	-1	-1	0	-2
COC(=O)[C@@H]1Cc2c([nH]c3ccccc23)C2CCC(=O)N21 (some centres undefined)	1	0	0	0	-1
O=C(CSc1nnc(-c2cccnc2)n1-c1ccc(Cl)cc1)Nc1ccccc1-c1ccccc1	-2	-1	·	-1	-2
CC(=O)CC[C@@H]1CC[C@]2(CCCN(C(=O)C(C)(C)C)C2)O1	-1	1	·	0	-2
C[C@@H]1CCCCO[C@@H](CN(C)C(=O)Nc2ccc3c(c2)OCO3)[C@@H](C)CN([C@H](C)CO)C(=O)c2cc(N(C)C)ccc2O1	0	0	4.3*	-1	0
COC(=O)[C@]12C[C@H](CC(=O)N3CCCCC3)C(=O)N(Cc3ccco3)C1=C[C@H](COCc1ccccc1)O[C@@H]2C	0	-2	·	-1	0
CC/C(=N/NC(=O)c1ccc(Br)o1)c1ccc(Cl)cc1	2	1	1	-1	12*
CN(Cc1ccccc1)C(=O)OCc1cn(Cc2ccccc2)nn1	-1	0	·	-2	-2
COc1ccc(NCc2cc3cc(OC)ccc3[nH]c2=O)cc1	1	0	0	-1	0

Screens as filed in PubChem BioAssay.
